# Experimental data taken from PubChem BioAssay (NCATS).
# Values joined by “and” are separate entries in the source; they are usually repeats but may differ in a detail not shown here. Equal values may be shown once. Inconclusive results are not listed. Active and inactive are the calls of the source. Calls follow the shape of the dose curve; as a rule, active = well fitted curve in the direction sought with a large enough effect; inconclusive = small, poorly fitted or top-dose-only effect, or another doubt; inactive = no such curve, though single readings can be large; an effect the other way counts as inactive or inconclusive.
# Assays:
# [1] = Viability qHTS for spleen associated tyrosine kinase inhibitor (SYKi) naive MV4-11 cells (AID 1963823); settings: MV4-11 AML viability, CellTiter-Glo luminescence, 72 h; series mostly up to 45 µM; also: nearly all actives have a fitted effect of over 40% in size
# In short: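 Viability of MV4-11 AML cells lacking prior SYK inhibitor exposure is scored by CellTiter-Glo luminescence following 72 hr compound incubation at 37 C, 5% CO2, seeded at 500 cells per well.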
# [2] = Viability qHTS for spleen associated tyrosine kinase inhibitor (SYKi) drug resistant MV4-11 cells (AID 1963824); settings: SYKi-resistant MV4-11 viability, CellTiter-Glo, 72 h; series mostly up to 45 µM; also: nearly all actives have a fitted effect of over 35% in size
# In short: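 SYK inhibitor-resistant MV4-11 AML cells, 500 per well, added to predispensed compounds and incubated 72 hr at 37 C, 5% CO2. Viability measured by CellTiter-Glo luminescence after 10 min at room temperature.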
# [3] = Quantitative highthroughput screen to assess conditional lethalithy of NOMO1 cells grown in RPMI1640 with untreated serum (RPMI+s) (AID 1963876); settings: NOMO1 AML cells in RPMI+serum, CellTiter-Glo viability, 48 h; series mostly up to 45.8 µM; also: nearly all actives have a fitted effect of over 35% in size
# In short: (§1)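 Each medium arm—HPLM with 10% dialyzed FBS, or RPMI1640 with 5 mM glucose and 10% untreated or dialyzed FBS—was screened against an 11-point, 3-fold compound titration for 48 h at 37 °C, with CellTiter-Glo luminescence as endpoint.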
# [4] = Quantitative highthroughput screen to assess conditional lethalithy of P12 Ichikawa cells grown in Human Plasma-Like Medium with dialyzed fetal bovine serum (HPLM+ds) (AID 1963879); settings: ATP luminescence, 48 h; Potency: viability; series mostly up to 45.8 µM; also: nearly all actives have a fitted effect of over 35% in size
# In short: as §1
# [5] = Quantitative highthroughput screen to assess conditional lethalithy of P12 Ichikawa cells grown in RPMI1640 with dialyzed fetal bovine serum (RPMI+ds) (AID 1963880); settings: ATP luminescence, 48 h; Potency: P12-Ichikawa viability; series mostly up to 45.8 µM; also: nearly all actives have a fitted effect of over 35% in size
# In short: as §1
# [6] = Cellular viability qHTS for adrenocortical cancer (ACC) cell line NCI-H295R (AID 1963990); settings: CellTiter-Glo ATP luminescence, 48 h; series mostly up to 46.1 µM; also: nearly all actives have a fitted effect of over 60% in size
# In short: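 Compound titrations (up to 46 uM final) are applied to NCI-H295R cultures for 48 h at 37C. Viable cell number is estimated by CellTiter-Glo signal, normalised to DMSO and doxorubicin controls.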
# [7] = Quantitative highthroughput screen to assess conditional lethalithy of P12 Ichikawa cells grown in RPMI1640 with untreated serum (RPMI+s) (AID 1963881); settings: ATP luminescence, 48 h; Potency: viability; series mostly up to 45.8 µM; also: nearly all actives have a fitted effect of over 35% in size
# In short: as §1
# [8] = Quantitative highthroughput screen to assess conditional lethalithy of SEM cells grown in RPMI1640 with dialyzed fetal bovine serum (RPMI+ds) (AID 1963884); settings: SEM B-ALL cells, RPMI+dialyzed FBS, CellTiter-Glo viability, 48 h; series mostly up to 45.8 µM; also: nearly all actives have a fitted effect of over 35% in size
# In short: as §1
# [9] = Cellular viability qHTS for adrenocortical cancer (ACC) cell line SW-13 (AID 1963989); settings: SW-13 ACC cells viability, CellTiter-Glo, 48 h; activity (max response): stronger effect = lower value; also: nearly all actives have a fitted effect of over 65% in size
# In short: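 48 h treatment, SW-13 in ITS/DMEM serum-free; doses up to 46 uM; readout CellTiter-Glo luminescence; curve fit four-parameter logistic.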
# [10] = Quantitative highthroughput screen to assess conditional lethalithy of SEM cells grown in Human Plasma-Like Medium with dialyzed fetal bovine serum (HPLM+ds) (AID 1963882); settings: SEM B-ALL cells in HPLM+ds, CellTiter-Glo viability, 48 h; series mostly up to 45.8 µM; also: nearly all actives have a fitted effect of over 35% in size
# In short: as §1
# [11] = Quantitative highthroughput screen to assess conditional lethalithy of SEM cells grown in RPMI1640 with unreated serum (RPMI+s) (AID 1963883); settings: SEM B-ALL cells, CellTiter-Glo viability, 48 h; series mostly up to 45.8 µM; also: nearly all actives have a fitted effect of over 35% in size
# In short: as §1
# Potency is read from the fitted curve at half-maximal effect.
SMILES,Potency [1],Potency [2],Potency [3],Potency [4],Potency [5],Potency [6],Potency [7],Potency [8],Potency [9],Potency [10],Potency [11]
CCCCCNC(=O)N1CCC(CN(Cc2ccc(Cl)cc2)Cc2ccc([N+](=O)[O-])s2)C1 (stereo not drawn),20.9 µM (active),13.2 µM (active),inactive,inactive,inactive,28.2 µM (active),,,,,
CS(=O)(=O)CCNCc1ccc(-c2ccc3ncnc(Nc4ccc(OCc5cccc(F)c5)c(Cl)c4)c3c2)o1,20.6 µM (active) and 14.8 µM (active),16.8 µM (active) and 8.2 µM (active) and 11.8 µM (active),18.7 µM (active),inactive,18.7 µM (active),23.1 µM (active) and 17.8 µM (active),18.7 µM (active),23.5 µM (active),18.4 µM (active) and 14.1 µM (active),,
CN(C)CCCNC(=O)c1ccc(-c2cc(O)c3ncccc3c2)cc1,5.8 µM (active),5.17 µM (active) and 14.8 µM (active),inactive,inactive,inactive,12.6 µM (active),,,,,
COc1cc2ncnc(Nc3ccc(F)c(Cl)c3)c2cc1OCCCN1CCOCC1,4.22 µM (active),6.68 µM (active) and 3.66 µM (active),inactive,,inactive,inactive,inactive,,,38.2 µM (active),42.9 µM (active)
FC(F)(F)c1ccc(CNc2ccc(Cc3c[nH]c4ncc(Cl)cc34)cn2)cn1,146 nM (active) and 417 nM (active),366 nM (active) and 833 nM (active),2.34 µM (active),0.295 µM (active),3.31 µM (active),inactive,,1.48 µM (active),,1.86 µM (active),0.132 µM (active)
